Measured values from PubChem BioAssay (NCATS).
Values joined by “and” are separate entries in the source; they are usually repeats but may differ in a detail not shown here. Equal values may be shown once. Records with an inconclusive call do not appear. Active and inactive are the calls of the source. The call rests on the fitted dose curve.

Experiment: qHTS Assay for Lipid Storage Modulators (AID 1519); on activity change, negative = inhibition: on the % scale 0 is the no-effect control and ±100 the full control effect
Details: Drosophila S3 cells, BODIPY lipid droplet/cell ratio, laser cytometry; at 57.5 µM (top of the series); cells loaded with oleic acid
How it was run: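 Cells seeded at 5,000 per well were treated with compounds over a concentration series and loaded with oleic acid (400 uM, as added). Lipid droplet fluorescence (488 nm excitation, 500-530 nm channel) was read by laser-scanning cytometry and normalized to 20 uM Triacsin C.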
With COc1cc(CC(=O)O)ccc1O the activity change, negative = inhibition was -0.731% (inactive). In the case of NC(Cc1cccc(-c2ccccc2CP(=O)(O)O)c1)C(=O)O (stereo not drawn), the activity change, negative = inhibition is reported as 1.29% (inactive). In the case of Cn1c(=O)c2[nH]c(C3CCCC3)nc2n(C)c1=O, the activity change, negative = inhibition is reported as 11.7% (inactive) and -0.538% (inactive). In the case of O=c1[nH]c(=O)c2nc3ccccc3nc2[nH]1, the activity change, negative = inhibition is reported as -0.305% (inactive). For NOCC(=O)O, the activity change, negative = inhibition was 2.14% (inactive). In the case of NC(N)=NC(N)=Nc1ccccc1, the activity change, negative = inhibition is reported as -1.27% (inactive) and 5.81% (inactive). In the case of CC1CCN(CC[C@H]2CCCN2S(=O)(=O)c2cccc(O)c2)CC1, the activity change, negative = inhibition is reported as 5.39% (inactive) and 1.08% (inactive). With CC(C)NCC(O)COc1ccc(CC(N)=O)cc1 (stereo not drawn) the activity change, negative = inhibition was -4.52% (inactive). In the case of N[C@H](C(=O)O)[C@H](O)C(=O)O, the activity change, negative = inhibition is reported as 1.02% (inactive). In the case of NC1C=CC=C(C(=O)O)C1 (stereo not drawn), the activity change, negative = inhibition is reported as 2.8% (inactive). In the case of NCCC1CCCC(CCN)N1 (stereo not drawn), the activity change, negative = inhibition is reported as -3.87% (inactive). For CN(C)CCC(c1ccc(Br)cc1)c1ccccn1 (stereo not drawn), the activity change, negative = inhibition was 0.401% (inactive). In the case of NC(N)=NC(N)=Nc1cccc(Cl)c1, the activity change, negative = inhibition is reported as 3.33% (inactive) and -0.622% (inactive). In the case of CC(=O)O[C@H]1CC2(C)[C@@H](C[C@@H](O)[C@H]3[C@@]4(C)CC[C@@H](O)[C@@H](C)[C@@H]4CC[C@@]32C)C1=C(CCC=C(C)C)C(=O)O (stereo partly drawn), the activity change, negative = inhibition is reported as 0.469% (inactive). With CCN(CC)CCCCCCCCOC(=O)c1cc(OC)c(OC)c(OC)c1 the activity change, negative = inhibition was 0.792% (inactive). With C[C@H](O)C(=O)C1=Nc2c(nc(N)[nH]c2=O)NC1 the activity change, negative = inhibition was 3.44% (inactive). In the case of c1ccc(CN2CCC3(CCCc4ccccc43)CC2)cc1, the activity change, negative = inhibition is reported as -2.7% (inactive). In the case of O=C(O)c1ccccc1Nc1ccccc1, the activity change, negative = inhibition is reported as 7.05% (inactive) and 0.0171% (inactive). For NC(N)=[N+]1CCc2ccccc2C1, the activity change, negative = inhibition was 1.3% (inactive). In the case of CC(N)=NCCCC[C@@H](N)C(=O)O, the activity change, negative = inhibition is reported as -0.966% (inactive). In the case of O=C(O)C1=CCCN(CCON=C(c2ccccc2)c2ccccc2)C1, the activity change, negative = inhibition is reported as 3.28% (inactive) and 2.71% (inactive). In the case of COc1cc(C(O)CO)ccc1O (stereo not drawn), the activity change, negative = inhibition is reported as -0.467% (inactive). With COc1ccccc1N1CCN(CCCNc2c(C)c(=O)n(C)c(=O)n2C)CC1 the activity change, negative = inhibition was -0.317% (inactive). In the case of CN[C@H](CC(=O)O)C(=O)O, the activity change, negative = inhibition is reported as 3.39% (inactive). In the case of CSC(N)=NCCC[C@H](N)C(=O)O, the activity change, negative = inhibition is reported as -0.616% (inactive). For CN1CCN(c2nc3cc(C(F)(F)F)ccc3n3cccc23)CC1, the activity change, negative = inhibition was 2.45% (inactive). For CCCC[C@@]1(C2CCCC2)Cc2cc(OCC(=O)O)c(Cl)c(Cl)c2C1=O, the activity change, negative = inhibition was -1.19% (inactive). For COc1cc(/C=C(\C#N)C(=O)c2ccc(O)c(O)c2)cc(I)c1O, the activity change, negative = inhibition was -0.482% (inactive). With O=C(O)/C(=C/c1c(C(=O)O)[nH]c2cc(Cl)cc(Cl)c12)c1ccccc1 the activity change, negative = inhibition was 0.679% (inactive). For NC1(C(=O)O)CCc2cc(C(=O)O)ccc21 (stereo not drawn), the activity change, negative = inhibition was -2.76% (inactive). For CN1CCC2(CCN3CCc4c(oc5ccccc45)C3C2)N(C)C1=O (stereo not drawn), the activity change, negative = inhibition was -0.497% (inactive). For CC(=O)NCCc1c[nH]c2ccc(O)cc12, the activity change, negative = inhibition was 10.9% (inactive). For Cc1cc2c(cc1Cl)N(C(=O)Nc1ccnc3ccccc13)CC2, the activity change, negative = inhibition was 3.56% (inactive). With Cc1cccc(C)c1OCC(N)C(C)C (stereo not drawn) the activity change, negative = inhibition was 0.702% (inactive). For O=C(O)c1cccnc1C(=O)O, the activity change, negative = inhibition was 1.68% (inactive). In the case of Nc1nc2[nH]c(=O)cnc2c(=O)[nH]1, the activity change, negative = inhibition is reported as 0.27% (inactive).

Same assay, conditions: Drosophila S3 cells, BODIPY lipid droplet/cell ratio, laser cytometry; measured here: cell count channel max response; cells loaded with oleic acid
Work on COc1cc(CC(=O)O)ccc1O yielded a max response of 56.6%. For NC(Cc1cccc(-c2ccccc2CP(=O)(O)O)c1)C(=O)O (stereo not drawn), the max response was 44.3%. For Cn1c(=O)c2[nH]c(C3CCCC3)nc2n(C)c1=O, the max response was 10.8% and -10.7%. With O=c1[nH]c(=O)c2nc3ccccc3nc2[nH]1 the max response was -11.1%. For NOCC(=O)O, the max response was -5.32%. In the case of NC(N)=NC(N)=Nc1ccccc1, the max response is reported as 10.6% and 8.56%. In the case of CC1CCN(CC[C@H]2CCCN2S(=O)(=O)c2cccc(O)c2)CC1, the max response is reported as 7.6% and -15.4%. With CC(C)NCC(O)COc1ccc(CC(N)=O)cc1 (stereo not drawn) the max response was -32.1%. Compound N[C@H](C(=O)O)[C@H](O)C(=O)O has a max response of -11.9%. For NC1C=CC=C(C(=O)O)C1 (stereo not drawn), the max response was 4.79%. Work on NCCC1CCCC(CCN)N1 (stereo not drawn) yielded a max response of -16%. Work on CN(C)CCC(c1ccc(Br)cc1)c1ccccn1 (stereo not drawn) yielded a max response of 15.4%. With NC(N)=NC(N)=Nc1cccc(Cl)c1 the max response was 13.6% and -27.3%. For CC(=O)O[C@H]1CC2(C)[C@@H](C[C@@H](O)[C@H]3[C@@]4(C)CC[C@@H](O)[C@@H](C)[C@@H]4CC[C@@]32C)C1=C(CCC=C(C)C)C(=O)O (stereo partly drawn), the max response was -5.46%. Compound CCN(CC)CCCCCCCCOC(=O)c1cc(OC)c(OC)c(OC)c1 has a max response of 8.64%. COc1ccccc1N1CCN(CCCCNC(=O)c2ccc3ccccc3c2)CC1 gave a max response of 1.63%. Compound C[C@H](O)C(=O)C1=Nc2c(nc(N)[nH]c2=O)NC1 has a max response of 8.97%. In the case of c1ccc(CN2CCC3(CCCc4ccccc43)CC2)cc1, the max response is reported as -38%. For O=C(O)c1ccccc1Nc1ccccc1, the max response was 2.57% and -16.2%. In the case of NC(N)=[N+]1CCc2ccccc2C1, the max response is reported as 6.74%. Compound CC(N)=NCCCC[C@@H](N)C(=O)O has a max response of 1.29%. In the case of O=C(O)C1=CCCN(CCON=C(c2ccccc2)c2ccccc2)C1, the max response is reported as -11.1% and 10.2%. Work on COc1cc(C(O)CO)ccc1O (stereo not drawn) yielded a max response of -50.8%. COc1ccccc1N1CCN(CCCNc2c(C)c(=O)n(C)c(=O)n2C)CC1 showed a max response of 38.5%. Compound CN[C@H](CC(=O)O)C(=O)O has a max response of 12.1%. In the case of CSC(N)=NCCC[C@H](N)C(=O)O, the max response is reported as 39.8%. CN1CCN(c2nc3cc(C(F)(F)F)ccc3n3cccc23)CC1 gave a max response of 18.9%. In the case of CCCC[C@@]1(C2CCCC2)Cc2cc(OCC(=O)O)c(Cl)c(Cl)c2C1=O, the max response is reported as -23.6%. For COc1cc(/C=C(\C#N)C(=O)c2ccc(O)c(O)c2)cc(I)c1O, the max response was 28.4%. O=C(O)/C(=C/c1c(C(=O)O)[nH]c2cc(Cl)cc(Cl)c12)c1ccccc1 showed a max response of -8.09%. With NC1(C(=O)O)CCc2cc(C(=O)O)ccc21 (stereo not drawn) the max response was -17.6%. CN1CCC2(CCN3CCc4c(oc5ccccc45)C3C2)N(C)C1=O (stereo not drawn) gave a max response of 45.8%. For CC(=O)NCCc1c[nH]c2ccc(O)cc12, the max response was 15.4%. Compound Cc1cc2c(cc1Cl)N(C(=O)Nc1ccnc3ccccc13)CC2 has a max response of 57.9%. With Cc1cccc(C)c1OCC(N)C(C)C (stereo not drawn) the max response was 60.7%. Work on O=C(O)c1cccnc1C(=O)O yielded a max response of 9.96%. Compound Nc1nc2[nH]c(=O)cnc2c(=O)[nH]1 has a max response of 60.5%.
